Test results reported in the antibiotic and cytotoxicity screens of Wong et al. (2023).
Hit rate of the full screen: of about 39,000 compounds, about 3,300 (8.5%) were called active. This excerpt belongs to a sample that is enriched for actives.

System: HepG2
Test: cytotoxicity call (relative viability < 0.9)
Settings: 10 µM

Row | SMILES | cytotoxicity call
1 | C[C@H](CO)N1C[C@H](C)[C@@H](CN(C)C(=O)Nc2ccc(N3CCCCC3)cc2)OCc2cnnn2CCCC1=O | inactive
2 | C[C@@H]1CN([C@@H](C)CO)C(=O)c2cc(NC(=O)Cc3cn(C)c4ccccc34)ccc2O[C@@H]1CN(C)S(=O)(=O)c1cn(C)cn1 | inactive
3 | C[C@@H]1CN([C@H](C)CO)C(=O)Cc2cc(NC(=O)CCN3CCOCC3)ccc2O[C@H]1CN(C)Cc1ccc2c(c1)OCO2 | inactive
4 | COc1ccc(S(=O)(=O)N(C)C[C@@H]2OCCCC[C@@H](C)Oc3ccc(NS(=O)(=O)c4cn(C)cn4)cc3C(=O)N([C@H](C)CO)C[C@H]2C)cc1 | inactive
5 | CC(C)(C)CC(C)(C)c1ccc(O)c(Cc2ccc(Cl)cc2Cl)c1 | active
6 | C[C@@H]1CN([C@H](C)CO)C(=O)c2cc(NS(=O)(=O)c3cn(C)cn3)ccc2O[C@@H]1CN(C)C(=O)Nc1ccccc1 | inactive
7 | C[C@@H]1CN([C@H](C)CO)C(=O)c2cc(NS(=O)(=O)c3ccc(F)cc3)ccc2O[C@H]1CN(C)Cc1ccc(Oc2ccccc2)cc1 | inactive
8 | C[C@@H]1CN([C@@H](C)CO)C(=O)c2cccc(NC(=O)Nc3ccc(F)cc3)c2O[C@H]1CN(C)Cc1ccc(C(F)(F)F)cc1 | inactive
9 | OCCN1CCN(c2ncnc3c2ncn3[C@H]2CN(Cc3ccccc3)C[C@@H](CO)O2)CC1 | inactive
10 | C[C@@H]1CN([C@@H](C)CO)C(=O)c2cc(NC(=O)c3ccccc3)ccc2O[C@@H](C)CCCCO[C@H]1CN(C)CC1CCCCC1 | active
11 | COCCCN1C(=O)[C@@]2(Cc3ccccc31)c1ccccc1C(=O)N(C1CCCCC1)[C@H]2c1ccc(CO)cc1 | inactive
12 | CC(=O)OC1CCC2(C)C(CCC3C2CC(=O)C2(C)C3CC3OC4(CCC(C)CO4)C(C)C32)C1 (stereo unspecified) | inactive
13 | Cc1ccc(S(=O)(=O)N(C)C[C@@H]2OCCCC[C@H](C)Oc3ccc(NC(=O)CCC(F)(F)F)cc3C(=O)N([C@H](C)CO)C[C@H]2C)cc1 | inactive
14 | C[C@H](CO)N1C[C@H](C)[C@H](CN(C)S(=O)(=O)c2ccc(F)cc2)OCCCC[C@H](C)Oc2ccc(NC(=O)c3ccccc3)cc2C1=O | inactive
15 | C[C@@H]1CCCCO[C@@H](CN(C)C(=O)Nc2ccc(C(F)(F)F)cc2)[C@H](C)CN([C@H](C)CO)C(=O)c2cc(NS(=O)(=O)c3ccc(F)cc3)ccc2O1 | inactive
16 | N[C@H]1CC[C@@H](NC(=O)[C@H]2CCc3ccccc32)CC1 | inactive
17 | CCOC(=O)[C@H](Cc1ccccc1)NC(=O)Cn1cc(C(=O)NO)nn1 | inactive
18 | CCOC(=O)c1cn[nH]c1 | inactive
19 | C[C@H](CO)N1C[C@H](C)[C@H](CN(C)Cc2ccc(C(F)(F)F)cc2)OCCCC[C@H](C)Oc2ccc(NS(=O)(=O)c3ccccc3)cc2C1=O | active
20 | CC(C)NC(=O)Nc1ccc2c(c1)C(=O)N([C@H](C)CO)C[C@H](C)[C@H](CN(C)S(=O)(=O)c1cccs1)O2 | inactive
21 | Cc1ccc(S(=O)(=O)Nc2ccc3c(c2)C(=O)N([C@@H](C)CO)C[C@H](C)[C@H](CN(C)C(=O)Nc2cccc4ccccc24)OCCCC[C@H](C)O3)cc1 | inactive
22 | COC(=O)c1cc(=O)n2ccccc2c1C#N | inactive

Row | SMILES | cytotoxicity call
23 | C[C@@H]1CN([C@H](C)CO)C(=O)c2cc(C3=CCCC3)cnc2O[C@@H]1CN(C)C(=O)Nc1ccc(C(F)(F)F)cc1 | active
24 | Cn1cnc(S(=O)(=O)N2C[C@H](O)COC[C@H]3O[C@@H](CC(=O)NCc4cc(F)cc(F)c4)CC[C@@H]32)c1 | inactive
25 | CO[C@H]1CN(C)C(=O)c2ccc(NC(=O)c3ccccc3)cc2OC[C@H](C)N(C(=O)CN(C)C)C[C@@H]1C | inactive
26 | COc1c(-c2coc3cc4c(cc3c2=O)CC(O)C(C)(C)O4)ccc2c1C=CC(C)(C)O2 (stereo unspecified) | active
27 | CO/N=C(\C(=O)N[C@@H]1C(=O)N2C(C(=O)O)=C(CSC(=O)c3ccco3)CS[C@H]12)c1csc(N)n1 | inactive
28 | CC[C@H]1OC(=O)[C@H](C)[C@@H](O[C@H]2C[C@@](C)(OC)[C@@H](O)[C@H](C)O2)[C@H](C)[C@@H](O[C@@H]2O[C@H](C)C[C@H](N(C)C)[C@H]2O)[C@](C)(O)C[C@@H](C)[C@@H]2N[C@@H](COCCOC)O[C@H]([C@H]2C)[C@]1(C)O | inactive
29 | C/C=C/c1ccc2c(c1)O[C@H](CN(C)S(=O)(=O)c1ccccc1OC)[C@H](C)CN([C@H](C)CO)S2(=O)=O | inactive
30 | C[C@@H]1CCCCO[C@H](CN(C)C(=O)NC2CCCCC2)[C@H](C)CN([C@H](C)CO)C(=O)c2cc(NS(=O)(=O)c3ccc(Cl)cc3)ccc2O1 | active
31 | CN(C)Cc1cn(CC[C@H]2CC[C@@H](NS(=O)(=O)c3ccccc3)[C@H](CO)O2)nn1 | inactive
32 | C[C@H](CO)N1C[C@H](C)[C@@H](CN(C)C(=O)C2CCOCC2)Oc2cc(C#Cc3ccncc3)ccc2S1(=O)=O | inactive
33 | O/N=C/c1c(Cl)cccc1Cl | inactive
34 | CNC(=O)c1c(O)c2ccccc2n(C)c1=O | active
35 | CCCNC(=O)C[C@@H]1CC[C@@H]2[C@@H](COc3ccc(NC(=O)c4ccc5c(c4)OCO5)cc3C(=O)N2C)O1 | inactive
36 | C[C@@H]1CN([C@@H](C)CO)C(=O)Cc2cc(NC(=O)Cc3ccccc3)ccc2O[C@H]1CN(C)Cc1ccc(C(F)(F)F)cc1 | inactive
37 | O=C(C[C@@H]1C=C[C@@H](NC(=O)C2CCC2)[C@H](CO)O1)NCCCN1CCOCC1 | inactive
38 | COc1ccc(CNC(=O)N(C)C[C@H]2OCc3ccccc3-c3c(n(C)c4ccccc34)C(=O)N([C@H](C)CO)C[C@@H]2C)cc1 | inactive
39 | Cn1cccc1CNCCCN1CCOCC1 | inactive
40 | O=C(C[C@@H]1C[C@H]2c3cc(NC(=O)c4ccc5c(c4)OCO5)ccc3O[C@H]2[C@@H](CO)O1)NCc1ccccn1 | inactive
41 | O=C(C[C@@H]1CC[C@H]2[C@@H](COC[C@H](O)CN2C(=O)Nc2cccc(F)c2)O1)NCCCN1CCOCC1 | inactive
42 | O=C1N[C@@H](Cc2ccccc2)C(=O)N2[C@@H]1C[C@@H](C(=O)NCc1ccc(F)cc1)[C@H]2c1cccc(OCCO)c1 | inactive
43 | Cc1noc(C)c1S(=O)(=O)Nc1cccc2c1O[C@@H](CN(C)Cc1ccncc1)[C@@H](C)CN([C@@H](C)CO)C2=O | inactive
44 | O=C(C[C@@H]1C=C[C@@H](NC(=O)c2cccnc2)[C@H](CO)O1)NCCN1CCCCC1 | inactive

Row | SMILES | cytotoxicity call
45 | C[C@@H]1CCCCO[C@@H](CN(C)Cc2ccc(C(F)(F)F)cc2)[C@H](C)CN([C@H](C)CO)C(=O)c2cc(NC(=O)Cc3ccccc3)ccc2O1 | inactive
46 | C[C@H](CO)N1C[C@H](C)[C@H](CN(C)CC2CC2)Oc2cc(C#Cc3cccc(F)c3)ccc2S1(=O)=O | inactive
47 | COc1ccc(S(=O)(=O)N2C[C@@H](O)COC[C@H]3O[C@@H](CC(=O)NCc4ccc(Cl)c(Cl)c4)CC[C@@H]32)cc1 | active
48 | C[C@@H]1CN([C@H](C)CO)C(=O)c2cc(NS(=O)(=O)c3cccs3)ccc2O[C@@H](C)CCCCO[C@H]1CN(C)C(=O)NC1CCCCC1 | inactive
49 | CS(=O)(=O)Nc1ccc2c(c1)C(=O)NC2=O | inactive
50 | COc1ccc(NC(=O)Nc2ccc3c(c2)C(=O)N([C@H](C)CO)C[C@H](C)[C@H](CN(C)C(=O)Nc2cccc4ccccc24)O3)cc1 | inactive
51 | C[C@@H]1CCCCO[C@@H](CN(C)C(=O)Nc2ccc(C(F)(F)F)cc2)[C@@H](C)CN([C@H](C)CO)C(=O)c2cc(NS(=O)(=O)c3ccccc3)ccc2O1 | active
52 | C[C@H](CO)N1C[C@H](C)[C@H](CN(C)S(C)(=O)=O)Oc2ncc(C#Cc3ccc(C(F)(F)F)cc3)cc2C1=O | inactive
53 | CC(C)c1c(C(=O)Nc2ccccc2)c(-c2ccccc2)c(-c2ccc(F)cc2)n1CCC(O)CC(O)CC(=O)[O-].[Ca+2] (stereo unspecified) | inactive
54 | Cc1ccc(S(=O)(=O)Nc2ccc3c(c2)C(=O)N([C@@H](C)CO)C[C@H](C)[C@@H](CN(C)Cc2ccc(Cl)c(Cl)c2)OCCCC[C@H](C)O3)cc1 | active
55 | COc1ccc(S(=O)(=O)Nc2ccc3c(c2)CC(=O)N([C@@H](C)CO)C[C@@H](C)[C@H](CN(C)C)O3)cc1 | inactive
56 | CC(C)(C)c1ccc(C(O)CCCN2CCC(C(O)(c3ccccc3)c3ccccc3)CC2)cc1 (stereo unspecified) | active
57 | C[C@@H]1CN([C@H](C)CO)C(=O)Cc2cc(NC(=O)CCC(F)(F)F)ccc2O[C@H]1CN(C)Cc1ccc(Cl)c(Cl)c1 | inactive
58 | CCN(CC)C(C)CN1c2ccccc2Sc2ccccc21.Cl (stereo unspecified) | active
59 | Cc1noc(C)c1NC(=O)N(C)C[C@H]1Oc2ccc(NC(=O)C3CC3)cc2CC(=O)N([C@@H](C)CO)C[C@@H]1C | inactive
60 | CC(C)=CCc1c2c(c3occ(-c4ccc(O)cc4)c(=O)c3c1O)C=CC(C)(C)O2 | inactive
61 | COc1ccc(CC2c3cc(OC)c(OC)cc3CC[N+]2(C)CCC(=O)OCCCCCOC(=O)CC[N+]2(C)CCc3cc(OC)c(OC)cc3C2Cc2ccc(OC)c(OC)c2)cc1OC.O=S(=O)([O-])c1ccccc1.O=S(=O)([O-])c1ccccc1 (stereo unspecified) | inactive
62 | O=C(NCCO)c1cc2ccccc2oc1=O | inactive
63 | COc1cc(C=CC(N)=O)cc(OC)c1OC | active
64 | Cc1ccc(S(=O)(=O)N(C)C[C@@H]2OCCCC[C@@H](C)Oc3ccc(NC(=O)Nc4ccc(F)cc4)cc3C(=O)N([C@H](C)CO)C[C@@H]2C)cc1 | inactive
65 | C[C@H]1CN([C@@H](C)CO)C(=O)c2cc(NS(=O)(=O)c3ccc(F)cc3)ccc2O[C@H]1CN(C)Cc1ccc(-c2ccccc2)cc1 | inactive
